Experimental findings from PubChem BioAssay AID588350 (The Scripps Research Institute Molecular Screening Center, 2011) are described below.

Among all 1,900 compounds or so, about 1,200 (63%) were called active. The set was probably picked from earlier hits. The list is a sample of the results. Values without a mark were called inactive.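 The calls were made as follows: active = mean activation above the mean of solvent-only control wells plus 3 SD (cut at about 22% in these data); inactive = the rest.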

This assay in a line: frataxin GAA30 reporter activation – cell-based, luminescence, HEK293, lucGAA30, triplicate, counter-screen for GAA850 frataxin promoter activator project, confirmation (AID 588350).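 Also: counterscreen of GAA850 promoter hits where activity marks nonselective or luminescence artifacts.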 The following applies: HEK293 lucGAA30 FXN promoter luciferase, 24 h; at 6 µM; stronger effect = higher value; DMSO = 0%, 5 µM ipriflavone = 100%.
For the compound `Cc1ccc(C2Nc3cccc4cccc(c34)N2)cc1`, the activation is 24.8% (active).

On to `Fc1ccc2nc(N3CCCCC3)sc2c1`, for which the activation was 95.9% (active).

`Cn1c(=O)n(C)c2cc(S(=O)(=O)N3CCCc4ccccc43)ccc21`: the activation is 1.6%.

Turning to `CC(C)c1ccc(NS(=O)(=O)c2cn(C)c(=O)n(C)c2=O)cc1`, the activation is 13.1%.

In the case of `COc1ccc(NC(=O)CSc2nc(SC)ns2)c(OC)c1`, the activation is 119% (active).

In the case of `CC1(C(=O)NCc2cccc3ccccc23)CCN1Cc1ccc(-c2ccccc2)o1` (stereo not drawn), the activation is 24.2% (active).

Consider `Fc1ccccc1/C=N/Nc1cc(N2CCCCC2)ncn1`, for which the activation is 118% (active).

As to `CCOC(=O)c1cc2cc(C)ccc2[nH]1`, the activation was 74.2% (active).

As to `CC(C)(C)N1C(=O)[C@H]2[C@@H](c3ccc(Br)cc3)N3C(=O)N(c4cccc(Cl)c4)C(=O)[C@@]3(C)[C@H]2C1=O`, the activation is 20.4%.

Consider `CN(C)S(=O)(=O)c1ccc2oc(SCC(=O)Nc3ccccc3F)nc2c1`, for which the activation is 127% (active).

For `CCOc1ccc(N2C(=O)CC(N(CCc3ccc(OC)c(OC)c3)C(=S)Nc3ccccc3)C2=O)cc1` (stereo not drawn), the activation was -9.82%.

Consider `CC(C)CCC(C)NC(=O)c1ccc2nccnc2c1` (stereo not drawn), for which the activation is 77% (active).

As for `COc1ccccc1N1CCN(C(=O)c2cc(-c3ccc(Br)cc3)on2)CC1`, the activation was -9.05%.

With `O=C(NC1CCCC1)c1cc(-c2ccccc2)on1`, the activation was 161% (active).

As to `COC(=O)c1ccc(CSc2nc3ccccc3c(=O)n2-c2cccc(OC)c2)o1`, the activation was 19.9%.

Regarding `COc1ccc2[nH]c(=O)c(CN(Cc3nnnn3CCc3ccccc3)CC3CCCO3)cc2c1` (stereo not drawn), the activation is -9.61%.

`Cc1ccc(C(=O)NNc2ncnc3ccccc23)cc1`: the activation was 79.1% (active).

As for `CC[C@]1(C(=O)OC)[C@H]2C(=O)N(Cc3ccccc3)C(=O)[C@H]2[C@H]2CN=C(SCc3ccccc3)N21`, the activation was 15.5%.

As for `COc1ccc(N(CCC#N)S(=O)(=O)c2ccc(Cl)cc2)cc1`, the activation was 11.8%.

With `COc1cc(C#Cc2ccc3cc(CCCO)oc(=O)c3c2)cc(OC)c1`, the activation was 7.14%.

On to `COc1ccccc1C1=Nc2cccc3cccc(c23)N1`, for which the activation is 15.9%.

Regarding `O=C(NCc1ccco1)c1ccc(Cn2c(=O)c3sccc3n(Cc3ccc(F)cc3)c2=O)cc1`, the activation was 24.6% (active).

Regarding `O=[N+]([O-])c1ccc(C=Nc2ccc(Cl)cc2Cl)s1`, the activation is -6.04%.

`CC1(C(=O)N/N=C/c2cc3c(cc2Br)OCO3)CC1(Br)Br` (stereo not drawn): the activation was 30.7% (active).

Consider `CN(C(=O)c1cc2c(=O)n3ccccc3nc2s1)C1CCCCC1`, for which the activation was 116% (active).

As to `CN(C)C(=S)N=c1ssc(=S)n1Cc1ccco1`, the activation was 12.5%.

In the case of `COc1ccc(-c2csc(Cc3nc(O)cs3)n2)cc1`, the activation is -53.3%.

As to `CC1(Cc2cccc(C#N)c2)C(=O)Nc2ccc(-c3cccc(C(F)(F)F)c3)cc21` (stereo not drawn), the activation was 10.6%.

As to `O=c1[nH]cnc2c1c(-c1ccccc1)cn2-c1ccc(F)cc1`, the activation is 11.4%.

In the case of `COc1ccc(-n2cc(-c3ccccc3)c3c(=S)nc[nH]c32)cc1`, the activation is 15.8%.

With `O=c1oc2ccccc2cc1-c1csc(Nc2ccc(O)cc2)n1`, the activation was 148% (active).

With `O=C(N/N=C/C=C/c1ccco1)c1cccs1`, the activation is 82.6% (active).

`CN1C(=O)/C(=C\c2cc(Br)cs2)c2ccccc21`: the activation was 102% (active).

Turning to `O=C1[C@H]2[C@@H](c3ccc(F)cc3)N3C(=O)N(c4ccc(C(F)(F)F)cc4)C(=O)[C@@]3(Cc3ccccc3)[C@H]2C(=O)N1C1CCCCC1`, the activation is 26.3% (active).

As to `CCCCc1ccc(NC(=S)N2CCCC(CO)C2)cc1` (stereo not drawn), the activation is 102% (active).

Regarding `Cc1ccc(-c2nc3ccccc3[nH]c2=O)cc1`, the activation was 101% (active).

As to `CCOC(=O)c1cc2c(=O)n3ccccc3nc2n(CC(C)C)c1=NC(=O)c1c(-c2c(F)cccc2Cl)noc1C`, the activation was -0.82%.

`O=C1N=C(N2CCCC2)S/C1=C\c1cccc(Br)c1`: the activation was 60.8% (active).

Take `O=C(Nc1ccc2c(c1)OCCO2)c1cnccn1`: the activation was 87.7% (active).

Turning to `COc1ccc(-c2csc(Nc3ccc(O)cc3)n2)cc1`, the activation was 107% (active).

As to `N#CCSc1nc2ccccc2c(=O)n1-c1ccccc1`, the activation is 16.1%.

With `Cc1ccc2cc(/C=N/Nc3ccc(C(=O)O)cc3)c(Cl)nc2c1`, the activation was 109% (active).

For `Cn1c(CCN2CCCCCC2)nc2cc(NC(=O)Nc3ccccc3)ccc21`, the activation is 122% (active).

On to `Cc1ccc(NC(=O)c2sc3nc(N)c(C#N)cc3c2N)cc1`, for which the activation is 61.2% (active).

Take `CC(Sc1nc2c([nH]c3ccccc32)c(=O)n1C)c1ccccc1` (stereo not drawn): the activation is 22.8% (active).

On to `CNc1nc(Nc2ccc(C)c(Cl)c2)nc(N)c1[N+](=O)[O-]`, for which the activation was 159% (active).

For the compound `CSc1nc(N)c(C#N)c(-c2ccccc2Cl)c1C#N`, the activation was 25.8% (active).

For the compound `C[C@@]12C(=O)N(c3cccc(Br)c3)C(=O)N1[C@H](c1ccc(Cl)cc1)[C@@H]1C(=O)N(C3CCCCC3)C(=O)[C@@H]12`, the activation is 0.25%.

In the case of `COC(=O)[C@@]1(C)[C@H]2C(=O)N(Cc3ccccc3)C(=O)[C@H]2[C@H]2CN=C(SCC3CC3)N21`, the activation was 29.2% (active).

For the compound `CCC1(CC)Cc2ccccc2-c2nc(CCl)[nH]c(=O)c21`, the activation was -4.18%.

For `CCN(C[C@H]1N[C@@](CC)(C(=O)OC)[C@H]2C(=O)N(Cc3ccccc3)C(=O)[C@@H]12)S(=O)(=O)c1ccc(C(F)(F)F)cc1`, the activation is 22.6% (active).

Turning to `Cc1ccc(-c2c3c(=O)n(C)c(=O)n(C)c3cn2-n2cnnc2)cc1`, the activation was -0.74%.

In the case of `Cc1nnc(Sc2nc3c(c(=O)[nH]c(=O)n3C)n2Cc2ccccc2)s1`, the activation was 12.3%.

As to `CCCCNC(=O)N(O)C1N(/N=C/c2ccccc2O)C(=S)SC1(C)C` (stereo not drawn), the activation is 26.7% (active).

For `O=C(Nc1nnc(S(=O)(=O)N2CCCCCC2)s1)c1cccc(Br)c1`, the activation was 31.3% (active).

Turning to `CCC(=O)NC(=Nc1nc2ccccc2s1)NC(=O)CC`, the activation was 129% (active).

Turning to `CC[C@]1(C(=O)OC)[C@H]2C(=O)N(Cc3ccccc3)C(=O)[C@H]2[C@H]2CN=C(SCc3ccc(C#N)cc3)N21`, the activation is 23.6% (active).

On to `COc1ccc(C2Nc3ccccc3C(=O)N2c2ccc(Cl)cc2)cc1Cn1cc([N+](=O)[O-])cn1` (stereo not drawn), for which the activation was 92.3% (active).

Take `Cc1cc(C)nc(S/C=C/C(=O)c2ccccc2)n1`: the activation is -58.6%.

Turning to `O=C(NCCCn1ccnc1)c1cc(-c2ccccc2)on1`, the activation is 204% (active).

`O=C(CSc1cccc2cccnc12)N/N=C/c1cccnc1`: the activation was -15.3%.

As to `CCCCCOc1ccc(CSC2=NCCN2)cc1[N+](=O)[O-]`, the activation was 79.1% (active).

Take `Cc1cc(C)n2nc(CNS(=O)(=O)c3c(F)c(F)c(F)c(F)c3F)nc2n1`: the activation is 21.4%.

Consider `COc1cccc(Nc2nc(N)c([N+](=O)[O-])c(NCc3ccco3)n2)c1`, for which the activation is 42% (active).

Turning to `N#CC1=C(SCc2ccc(C#N)cc2)N=C(N)C(c2nc(-c3ccccc3)cs2)C12CCCCC2` (stereo not drawn), the activation was 2.61%.

In the case of `C=C1c2c(Cl)ccc(O)c2C(O)=C2C(=O)[C@]3(O)C(O)=C(C(N)=O)C(=O)[C@@H](N(C)C)[C@@H]3[C@@H](O)C12` (stereo partly drawn), the activation is 18.7%.

`COc1ccc(/C=C/C(=O)Nc2ccc(C34CC5CC(CC(O)(C5)C3)C4)cc2)cc1OC`: the activation is 64.1% (active).

On to `O=C1[C@H]2[C@@H](c3ccc(Cl)cc3)N3C(=O)N(c4cccc(F)c4)C(=O)[C@@]3(Cc3ccccc3)[C@H]2C(=O)N1C1CCCCC1`, for which the activation is 16.9%.

As to `CC(C)c1cc(C(=O)N/N=C/C(Br)=C/c2ccccc2)n[nH]1`, the activation was -1.66%.

On to `COCCn1c(=NC(=O)c2ccccc2[N+](=O)[O-])sc2cc(S(C)(=O)=O)ccc21`, for which the activation was 51.5% (active).

With `Cc1nc(-c2ccc(F)cc2)c(CC(=O)Nc2cc(S(=O)(=O)N3CCCCC3)ccc2C)s1`, the activation was 16.7%.

Consider `CN(C)CCNC(=O)c1ccc(Cl)c2cc3ccccc3nc12`, for which the activation was -3.95%.

For the compound `Cc1ccccc1Nc1c([N+](=O)[O-])ccc2nonc12`, the activation is 29.2% (active).

For `CCc1ccc(N(C(=O)c2csnn2)C(C(=O)NC2CCCCC2)c2ccncc2)cc1` (stereo not drawn), the activation was 26.5% (active).

Regarding `CC[C@@]12C(=O)N(c3ccccc3)C(=O)N1[C@H](c1ccc(Br)cc1)[C@@H]1C(=O)N(C(C)(C)C)C(=O)[C@@H]12`, the activation was 21.7%.

Consider `COc1ccc(Cl)cc1NC(=O)CN(C)C(=O)CCCc1c[nH]c2ccccc12`, for which the activation was 16.9%.

On to `CN(C)[C@@H]1C(=O)C(C(N)=O)=C(O)[C@@]2(O)C(=O)C3=C(O)c4c(O)ccc(Cl)c4[C@@H](O)[C@H]3C[C@@H]12`, for which the activation is 25.7% (active).

For `Cc1c(-c2ccccc2)nc(N)c(C#N)c1-c1cccs1`, the activation is 23.3% (active).

For `CC1CCc2sc3nc(N4CCN(CCO)CC4)n4ncnc4c3c2C1` (stereo not drawn), the activation was 61.1% (active).

In the case of `CCOc1ccc(Nc2oc(Cc3ccccc3)nc2C#N)cc1`, the activation was 58.9% (active).

As to `CC(C)(C)c1ccc(C(=O)NCc2ccco2)cc1`, the activation was 102% (active).

Turning to `Cc1cc(C(=O)N/N=C\C(Br)=C\c2ccccc2)c(C)o1`, the activation is 58.9% (active).

As to `Cc1ccc(-n2c(C)cc(/C=C(\C#N)C(=O)NCC3CCCO3)c2C)cc1` (stereo not drawn), the activation was 110% (active).

With `O=C(CN(c1cc(C(F)(F)F)ccc1Cl)S(=O)(=O)c1ccccc1)NCc1cccnc1`, the activation is 20.5%.

Take `O=C(CC1NCCc2ccccc21)Nc1cccc(Cl)c1` (stereo not drawn): the activation is 69% (active).

Take `Oc1ccccc1-c1cc(-c2ccc(Cl)cc2)n[nH]1`: the activation was 124% (active).

For the compound `COc1cc(/C=N/Nc2nc3ccccc3s2)ccc1O`, the activation is 124% (active).

For `CCCCn1c(SCC(=O)NCCc2ccc(OC)c(OC)c2)nc2c1c(=O)n(C)c(=O)n2C`, the activation is 26.9% (active).

Consider `Cc1cc(OCc2cc(C(=O)NCc3cc(C(C)C)no3)no2)cc(C)c1Cl`, for which the activation is 110% (active).

For `O=C(COc1ccc(Cl)cc1Cl)NCCCNC(=O)c1cnccn1`, the activation is 11.8%.

Turning to `COc1ccc(-c2nnc(SCC(=O)c3cccs3)o2)c(OC)c1`, the activation is 88.6% (active).

On to `Cc1cc(=O)oc(C)c1C(=O)NCc1ccc(F)cc1`, for which the activation was 14.5%.

Consider `Cc1noc(C)c1-c1ccc2ncnc(NC(C)c3ccco3)c2c1` (stereo not drawn), for which the activation is 40.9% (active).

Consider `Nc1ccc(C(=O)Nc2ccccc2N)cc1`, for which the activation was 54.8% (active).

Regarding `CC(C)(C)C(=O)c1cnc(Nc2ccccc2)s1`, the activation was 126% (active).

For `N#Cc1c(N)nc2c3c(sc(=N)c2c1N)NC(=O)CC3c1ccccc1Cl` (stereo not drawn), the activation is 25.4% (active).

With `CCCNC(=O)c1c(Cl)cnn1-c1ccc(C)cc1`, the activation was 108% (active).

For `c1ccc(-c2cc(-c3ccccc3)[nH]n2)cc1`, the activation is 129% (active).
